31 compounds from PubChem BioAssay (Tox21) can be followed below.

Inconclusive results are not listed. A call without a number means that no potency is given here. Activity calls are given as the source filed them. The call rests on the fitted dose curve.
Potency means the concentration at half of the fitted maximal effect.

Sequence of Progesterone receptor (Homo sapiens) (P06401 whole entry, looked up): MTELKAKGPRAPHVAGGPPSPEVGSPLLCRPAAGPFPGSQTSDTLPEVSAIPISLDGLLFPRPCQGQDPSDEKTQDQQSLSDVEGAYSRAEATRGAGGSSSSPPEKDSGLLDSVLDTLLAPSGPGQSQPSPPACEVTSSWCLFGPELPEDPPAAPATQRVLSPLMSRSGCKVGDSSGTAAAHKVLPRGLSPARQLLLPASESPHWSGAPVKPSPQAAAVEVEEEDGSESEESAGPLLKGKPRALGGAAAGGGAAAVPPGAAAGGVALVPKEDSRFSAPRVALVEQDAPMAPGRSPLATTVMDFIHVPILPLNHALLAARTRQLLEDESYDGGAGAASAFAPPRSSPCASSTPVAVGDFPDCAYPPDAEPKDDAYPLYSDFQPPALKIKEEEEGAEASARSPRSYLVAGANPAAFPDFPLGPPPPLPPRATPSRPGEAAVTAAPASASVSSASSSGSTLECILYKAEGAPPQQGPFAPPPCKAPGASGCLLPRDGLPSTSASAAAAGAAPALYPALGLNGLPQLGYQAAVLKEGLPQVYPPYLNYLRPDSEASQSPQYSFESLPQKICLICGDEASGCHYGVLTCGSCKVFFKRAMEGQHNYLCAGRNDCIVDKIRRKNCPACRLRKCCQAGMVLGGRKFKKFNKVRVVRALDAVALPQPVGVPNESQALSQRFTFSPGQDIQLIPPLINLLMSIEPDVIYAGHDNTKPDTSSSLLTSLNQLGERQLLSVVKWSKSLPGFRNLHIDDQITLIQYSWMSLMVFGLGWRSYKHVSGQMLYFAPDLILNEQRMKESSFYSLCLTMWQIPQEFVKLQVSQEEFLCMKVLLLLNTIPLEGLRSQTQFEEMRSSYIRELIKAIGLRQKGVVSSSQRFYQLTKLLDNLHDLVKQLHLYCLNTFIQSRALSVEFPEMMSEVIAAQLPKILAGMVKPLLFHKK

This experiment deals with Progesterone receptor (Homo sapiens) (UniProt P06401). Put plainly: qHTS assay to identify small molecule agonists of the progesterone receptor (PR) signaling pathway (AID 1346784). Further: nearly all actives have a fitted effect of over 30% in size. The note with it: PR-UAS-bla HEK293T, beta-lactamase FRET ratio, 16 h; series mostly up to 92.4 µM. The gist of the method:
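Seed PR-UAS-bla HEK 293T cells (2% charcoal-stripped FBS), incubate 6 hr at 37C; add compounds in DMSO, 16 hr at 37C; add LiveBLAzer B/G substrate, 2 hr RT; read fluorescence intensity.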
For `O=Cc1ccccc1C=O`, the Potency entry is “inactive”.

For the compound `C=C[Si](OCCOC)(OCCOC)OCCOC`, the Potency entry is “inactive”.

As for `C=C[C@@]1(C)CC(=O)[C@]2(O)[C@@]3(C)[C@@H](O)CCC(C)(C)[C@@H]3[C@H](O)[C@H](OC(C)=O)[C@@]2(C)O1`, the Potency result is “inactive”.

For the compound `NCCN`, the Potency result was “inactive”.

`O=C1OC2(c3ccccc31)c1cc(I)c(O)c(I)c1Oc1c2cc(I)c(O)c1I`: the Potency entry is “inactive”.

As to `CCOC(=O)C(C)Oc1ccc(Oc2cnc3cc(Cl)ccc3n2)cc1` (stereo unspecified), the Potency result is “inactive”.

Take `O=C(O)CCCCCCCCCCCC(=O)O`: the Potency result is “inactive”.

Turning to `Cc1ccc(C(C)(C)C)c(O)c1`, the Potency entry is “inactive”.

In the case of `C=C[C@H]1CN2CC[C@H]1C[C@H]2[C@H](O)c1ccnc2ccc(OC)cc12`, the Potency entry was “inactive”.

As to `C=C[C@H]1CN2CC[C@H]1C[C@@H]2[C@@H](O)c1ccnc2ccc(OC)cc12`, the Potency result is “inactive”.

Turning to `CC(C)(C)c1cccc(C(C)(C)C)c1O`, the Potency entry was “inactive”.

Turning to `CCC/C=C/C=O`, the Potency result is “inactive”.

Consider `OC[C@H]1O[C@@H]2O[C@H]3[C@H](O)[C@@H](O)[C@@H](O[C@H]4[C@H](O)[C@@H](O)[C@@H](O[C@H]5[C@H](O)[C@@H](O)[C@@H](O[C@H]6[C@H](O)[C@@H](O)[C@@H](O[C@H]7[C@H](O)[C@@H](O)[C@@H](O[C@H]1[C@H](O)[C@H]2O)O[C@@H]7CO)O[C@@H]6CO)O[C@@H]5CO)O[C@@H]4CO)O[C@@H]3CO`, for which the Potency result is “inactive”.

Consider `CN(C)CCCN1c2ccccc2Sc2ccc(Cl)cc21`, for which the Potency result was “inactive”.

For the compound `Cc1ccc(C)c(O)c1`, the Potency entry is “inactive”.

Take `COC(=O)CC(=O)OC`: the Potency entry is “inactive”.

In the case of `Nc1ccc(O)c(N)c1`, the Potency result was “inactive”.

`NCCS(=O)(=O)O`: the Potency entry was “inactive”.

As to `C[C@]12CC[C@@H]3c4ccc(O)cc4CC[C@H]3[C@@H]1CC[C@H]2O`, the Potency entry was “inactive”.

As for `c1ccc2ncccc2c1`, the Potency entry is “inactive”.

With `O=C(O)c1cc(=O)[nH]c(=O)[nH]1`, the Potency result was “inactive”.

For `COCCOCCOCCO`, the Potency entry is “inactive”.

On to `COc1cc([C@H]2Oc3cc([C@H]4Oc5cc(O)cc(O)c5C(=O)[C@@H]4O)ccc3O[C@@H]2CO)ccc1O`, for which the Potency entry was “inactive”.

As for `C=CCCCCCCCCCC`, the Potency result is “inactive”.

Consider `CCC(=O)O[C@H]1[C@H](O[C@@H]2[C@@H](C)[C@H](O[C@H]3C[C@@](C)(OC)[C@@H](O)[C@H](C)O3)[C@@H](C)C(=O)O[C@H](CC)[C@@](C)(O)[C@H](O)[C@@H](C)C(=O)[C@H](C)C[C@@]2(C)O)O[C@H](C)C[C@@H]1N(C)C`, for which the Potency result was “inactive”.

As to `[O-]/[N+](=N\O)c1ccccc1`, the Potency entry is “inactive”.

Turning to `Cc1cccc(Nc2ccccc2C(=O)O)c1C`, the Potency result is “inactive”.

Consider `CC1(C)NC(=O)N(c2ccc([N+](=O)[O-])c(C(F)(F)F)c2)C1=O`, for which the Potency entry is “inactive”.

On to `CC(=O)OC(C)C`, for which the Potency result is “inactive”.

As for `COC(=O)c1ccc(C)cc1`, the Potency entry was “inactive”.

For the compound `CC(=O)O[C@]1(C(C)=O)CC[C@H]2[C@@H]3C=C(C)C4=CC(=O)CC[C@]4(C)[C@H]3CC[C@@]21C`, the Potency was 3.9 nM (active).
